Experimental data reported in PubChem BioAssay AID1159580 (chemical genetic matrix, 2015).
Hit rate of the full screen: of about 5,500 compounds, about 2,000 (36%) were called active. Inconclusive results (about 18%) are left out. Rule as the data show it: active = normalized growth mostly below about 0.91 (no sharp cut-off); inconclusive = no clear call, values can overlap the other calls; inactive = mostly above about 0.92. This is one part of the list.

Test: chemical genetic growth profiling, strain panel (AID 1159580);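 also: tested at 20 µM; growth read once vehicle control cultures reached saturation at 30 °C; 1 = growth at the plate median or of vehicle wells; lower values mean less growth of the strain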
Details: S. cerevisiae deletion strains, growth OD

Measured: normalized growth

COc1cc(C(=O)O[C@H]2CC[C@@]3(C)[C@@H]4CC[C@H]5[C@]6(O)C[C@H](O)[C@@]7(O)[C@@H](CN8C[C@@H](C)CC[C@H]8[C@@]7(C)O)[C@]6(O)C[C@@]53O[C@]24O)cc(OC)c1OC
inactive: locus YAL021C, strain ccr4, active compounds read low 1 | locus YAL026C, strain drs2, active compounds read low 1.02 | locus YAL030W, strain snc1, active compounds read low 0.996 | locus YBL061C, strain skt5, active compounds read low 0.994 | locus YBR009C, strain hhf1, active compounds read low 1.01 | locus YBR021W, strain FUR4, active compounds read low 1.01 | locus YBR023C, strain chs3, active compounds read low 0.996 | locus YBR171W, strain sec66, active compounds read low 1.02 | locus YBR229C, strain ROT2, active compounds read low 0.955 | locus YBR231C, strain swc5, active compounds read low 0.994 | locus YBR279W, strain paf1, active compounds read low 1.01 | locus YCL011C, strain gbp2, active compounds read low 0.997 | locus YCL016C, strain dcc1, active compounds read low 1 | locus YCL029C, strain bik1, active compounds read low 0.98 | locus YCL061C, strain MRC1, active compounds read low 1 | locus YCL069W, strain vba3, active compounds read low 1 | locus YCR088W, strain abp1, active compounds read low 1.01 | locus YDL005C, strain med2, active compounds read low 0.973 | locus YDL035C, strain GPR1, active compounds read low 1 | locus YDL040C, strain nat1, active compounds read low 1 | locus YDL074C, strain BRE1, active compounds read low 1.03 | locus YDL101C, strain DUN1, active compounds read low 0.989 | locus YDL134C, strain PPH21, active compounds read low 0.979 | locus YDL185W, strain tfp1, active compounds read low 0.978 | locus YDL192W, strain arf1, active compounds read low 1.01 | locus YDR001C, strain nth1, active compounds read low 1.01 | locus YDR069C, strain doa4, active compounds read low 0.998 | locus YDR101C, strain arx1, active compounds read low 1.03 | locus YDR137W, strain rgp1, active compounds read low 0.965 | locus YDR159W, strain sac3, active compounds read low 0.972 | locus YDR162C, strain NBP2, active compounds read low 0.985 | locus YDR195W, strain ref2 0.967 | locus YDR297W, strain sur2, active compounds read low 1.01 | locus YDR318W, strain mcm21, active compounds read low 0.972 | locus YDR334W, strain swr1, active compounds read low 1.01 | locus YDR335W, strain msn5, active compounds read low 1.01 | locus YDR388W, active compounds read low 0.993 | locus YDR392W, strain spt3, active compounds read low 0.996 | locus YDR502C, strain sam2, active compounds read low 1 | locus YEL003W, strain gim4, active compounds read low 1 | locus YEL037C, strain rad23, active compounds read low 1.03 | locus YEL061C, strain CIN8 (second series), active compounds read low 1.02 | locus YEL061C, strain CIN8, active compounds read low 0.993 | locus YER015W, strain faa2, active compounds read low 0.998 | locus YER016W, strain bim1, active compounds read low 0.995 | locus YER110C, active compounds read low 0.975 | locus YER111C, strain swi4, active compounds read low 1 | locus YER155C, strain BEM2 (second series), active compounds read low 1 | locus YER155C, strain BEM2, active compounds read low 0.99 | locus YER167W, strain BCK2, active compounds read low 0.993 | locus YFR010W, strain ubp6, active compounds read low 1.02 | locus YGL078C, strain dbp3, active compounds read low 0.999 | locus YGL086W, strain mad1, active compounds read low 1.05 | locus YGL167C, strain pmr1, active compounds read low 0.999 | locus YGL173C, strain kem1, active compounds read low 1 | locus YGL227W, strain vid30, active compounds read low 1.01 | locus YGL240W, strain doc1, active compounds read low 0.978 | locus YGL248W, strain PDE1, active compounds read low 0.998 | locus YGL253W, strain hxk2, active compounds read low 1 | locus YGR078C, strain PAC10, active compounds read low 0.99 | locus YGR135W, strain pre9, active compounds read low 0.99 | locus YGR229C, strain SMI1, active compounds read low 1.02 | locus YGR252W, strain gcn5, active compounds read low 0.957 | locus YHR013C, strain ard1, active compounds read low 0.962 | locus YHR027C, strain rpn1, active compounds read low 1.01 | locus YHR030C, strain SLT2, active compounds read low 1 | locus YHR079C, strain IRE1 (second series), active compounds read low 0.992 | locus YHR094C, strain hxt1, active compounds read low 0.971 | locus YHR129C, strain ARP1, active compounds read low 0.985 | locus YHR142W, strain chs7, active compounds read low 1.02 | locus YHR200W, strain rpn10, active compounds read low 0.987 | locus YIL066C, strain RNR3, active compounds read low 0.983 | locus YIL073C, strain SPO22, active compounds read low 1.02 | locus YIL125W, strain kgd1, active compounds read low 1 | locus YIR030C, strain dcg1, active compounds read low 0.993 | locus YJL092W, strain hpr5, active compounds read low 1.02 | locus YJL095W, strain BCK1 (second series), active compounds read low 0.993 | locus YJL095W, strain BCK1, active compounds read low 0.998 | locus YJL115W, strain asf1, active compounds read low 1 | locus YJL129C, strain trk1, active compounds read low 1.01 | locus YJL134W, strain LCB3, active compounds read low 0.985 | locus YJL154C, strain vps35, active compounds read low 1.01 | locus YJL164C, strain tpk1, active compounds read low 0.999 | locus YJL166W, strain qcr8, active compounds read low 1.01 | locus YJL168C, strain set2, active compounds read low 0.996 | locus YJL187C, strain SWE1 (second series), active compounds read low 1.01 | locus YJL187C, strain SWE1, active compounds read low 1.01 | locus YJR043C, strain POL32, active compounds read low 0.993 | locus YKL009W, strain mrt4, active compounds read low 0.981 | locus YKL068W, active compounds read low 0.988 | locus YKL085W, strain MDH1 (second series), active compounds read low 1 | locus YKL085W, strain MDH1, active compounds read low 1 | locus YKL160W, strain elf1, active compounds read low 1 | locus YKR001C, strain vps1, active compounds read low 1.06 | locus YKR026C, strain gcn3, active compounds read low 1.01 | locus YKR091W, strain srl3, active compounds read low 1 | locus YLL001W, strain dnm1, active compounds read low 1.01 | locus YLL026W, active compounds read low 0.989 | locus YLL041C, strain sdh2, active compounds read low 1.01 | locus YLR027C, strain aat2, active compounds read low 0.977 | locus YLR039C, strain RIC1, active compounds read low 0.972 | locus YLR058C, strain SHM2, active compounds read low 0.978 | locus YLR102C, strain apc9, active compounds read low 0.985 | locus YLR221C, strain rsa3, active compounds read low 1 | locus YLR258W, strain gsy2, active compounds read low 0.98 | locus YLR262C, strain YPT6 (second series), active compounds read low 0.954 | locus YLR262C, strain YPT6, active compounds read low 0.975 | locus YLR268W, strain sec22, active compounds read low 1.04 | locus YLR320W, strain mms22, active compounds read low 0.986 | locus YLR330W, strain CHS5, active compounds read low 1 | locus YLR342W, strain FKS1 (second series), active compounds read low 1.03 | locus YLR342W, strain FKS1, active compounds read low 0.986 | locus YLR357W, strain rsc2, active compounds read low 0.974 | locus YLR370C, strain arc18, active compounds read low 0.985 | locus YLR371W, strain rom2, active compounds read low 0.991 | locus YLR384C, strain iki3, active compounds read low 0.974 | locus YLR418C, strain cdc73, active compounds read low 0.977 | locus YML016C, strain PPZ1, active compounds read low 0.998 | locus YML032C, strain rad52, active compounds read low 0.96 | locus YML120C, strain ndi1, active compounds read low 1 | locus YML124C, strain tub3, active compounds read low 0.985 | locus YMR058W, strain fet3, active compounds read low 1 | locus YMR078C, strain ctf18, active compounds read low 0.99 | locus YMR125W, strain sto1, active compounds read low 1.02 | locus YMR129W, active compounds read low 1 | locus YMR205C, strain PFK2, active compounds read low 1 | locus YMR223W, strain ubp8, active compounds read low 0.964 | locus YMR231W, strain pep5, active compounds read low 0.999 | locus YMR307W, strain GAS1, active compounds read low 1.07 | locus YNL067W, strain RPL9B, active compounds read low 0.997 | locus YNL071W, strain lat1, active compounds read low 1 | locus YNL153C, strain GIM3, active compounds read low 1.01 | locus YNL209W, strain ssb2, active compounds read low 0.997 | locus YNL233W, strain BNI4, active compounds read low 1.01 | locus YNL248C, strain rpa49, active compounds read low 1.01 | locus YNL250W, strain rad50, active compounds read low 0.977 | locus YNL271C, strain bni1, active compounds read low 0.993 | locus YNL298W, strain CLA4, active compounds read low 0.971 | locus YNL307C, strain MCK1, active compounds read low 0.986 | locus YNL322C, strain KRE1 (second series), active compounds read low 0.989 | locus YNL322C, strain KRE1, active compounds read low 0.996 | locus YNR049C, strain mso1, active compounds read low 0.987 | locus YNR052C, strain pop2, active compounds read low 0.996 | locus YOL012C, strain htz1 1.37 | locus YOL147C, strain pex11, active compounds read low 0.985 | locus YOR001W, strain rrp6, active compounds read low 0.988 | locus YOR061W, strain CKA2, active compounds read low 0.962 | locus YOR069W, strain VPS5, active compounds read low 0.996 | locus YOR070C, strain gyp1, active compounds read low 1.01 | locus YOR080W, strain dia2, active compounds read low 1.01 | locus YOR083W, strain WHI5, active compounds read low 1 | locus YOR106W, strain vam3, active compounds read low 0.999 | locus YOR136W, strain idh2, active compounds read low 0.985 | locus YOR144C, strain elg1, active compounds read low 0.98 | locus YOR184W, strain ser1, active compounds read low 0.976 | locus YOR265W, strain rbl2, active compounds read low 0.983 | locus YOR270C, strain vph1, active compounds read low 1.11 | locus YOR290C, strain snf2, active compounds read low 1.02 | locus YOR316C, strain cot1, active compounds read low 0.976 | locus YPL051W, strain arl3, active compounds read low 0.998 | locus YPL055C, strain LGE1, active compounds read low 1.01 | locus YPL078C, strain atp4, active compounds read low 0.998 | locus YPL106C, strain sse1, active compounds read low 0.968 | locus YPL240C, strain hsp82, active compounds read low 0.992 | locus YPR119W, strain clb2, active compounds read low 0.979 | locus YPR141C, strain kar3, active compounds read low 0.981 | locus YPR163C, strain tif3, active compounds read low 1.01 | locus YPR167C, strain met16, active compounds read low 0.978 | strain wtn01, active compounds read low 1.04
